# Paper PMC4336329 (PLoS ONE, 2015)
# Among all 310,000 compounds or so, about 14,000 (4.5%) showed an effect of 50% or more. Effects have a minus sign here. The sample holds strong results, similar compounds and a random draw of the others, so the mix is not that of the screen.
# Biological target: human ether-à-go-go-related gene (hERG) potassium channel (human, UniProt Q12809)
# Assay: primary screen, population patch clamp on CHO cells stably expressing hERG; higher = less effect of the substance
# 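Further: peak tail current of the secondary pulse compared with the same well before compound.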
# Sequence of human ether-à-go-go-related gene (hERG) potassium channel (Q12809 whole entry, looked up): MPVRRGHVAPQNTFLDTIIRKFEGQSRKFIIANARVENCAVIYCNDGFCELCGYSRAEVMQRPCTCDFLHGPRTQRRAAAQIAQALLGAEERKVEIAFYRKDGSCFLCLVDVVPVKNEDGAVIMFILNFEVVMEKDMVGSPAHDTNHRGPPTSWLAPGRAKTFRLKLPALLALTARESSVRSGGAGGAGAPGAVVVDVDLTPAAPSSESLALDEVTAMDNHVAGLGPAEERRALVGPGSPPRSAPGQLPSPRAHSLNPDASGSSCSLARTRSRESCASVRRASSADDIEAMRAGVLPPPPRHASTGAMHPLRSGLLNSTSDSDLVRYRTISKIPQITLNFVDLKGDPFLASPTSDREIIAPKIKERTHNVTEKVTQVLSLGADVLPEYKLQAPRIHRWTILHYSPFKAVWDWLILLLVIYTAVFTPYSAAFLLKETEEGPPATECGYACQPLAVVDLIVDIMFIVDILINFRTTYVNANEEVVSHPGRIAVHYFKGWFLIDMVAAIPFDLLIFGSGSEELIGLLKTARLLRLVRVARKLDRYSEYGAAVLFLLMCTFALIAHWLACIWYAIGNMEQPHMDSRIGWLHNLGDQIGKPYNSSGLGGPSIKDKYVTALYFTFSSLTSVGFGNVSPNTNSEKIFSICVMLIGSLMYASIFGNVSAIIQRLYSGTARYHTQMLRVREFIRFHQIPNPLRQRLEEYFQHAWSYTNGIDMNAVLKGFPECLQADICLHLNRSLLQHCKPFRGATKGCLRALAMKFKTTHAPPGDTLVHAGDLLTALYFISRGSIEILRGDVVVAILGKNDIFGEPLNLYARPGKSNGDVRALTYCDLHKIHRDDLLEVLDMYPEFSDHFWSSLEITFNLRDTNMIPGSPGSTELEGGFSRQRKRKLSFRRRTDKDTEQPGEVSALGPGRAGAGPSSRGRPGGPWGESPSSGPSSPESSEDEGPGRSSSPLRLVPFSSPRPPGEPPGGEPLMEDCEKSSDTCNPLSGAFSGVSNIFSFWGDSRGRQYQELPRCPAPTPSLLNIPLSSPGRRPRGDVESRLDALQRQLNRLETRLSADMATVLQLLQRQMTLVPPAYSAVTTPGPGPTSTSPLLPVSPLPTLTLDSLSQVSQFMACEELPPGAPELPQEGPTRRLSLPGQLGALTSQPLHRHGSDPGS
row,SMILES,"hERG current change (%, negative = inhibition) at 10uM [%]"
1,Clc1ccc(C(c2ccccc2)N2CCNCC2)cc1 (stereo not drawn),-22.7
2,CCCCCn1c(=N)n(CC(O)COc2ccccc2OC)c2ccccc21.Cl (stereo not drawn),-81.1
3,CC1CCCC(C)N1CCCNC(=O)Cn1c(=O)c2cccn2c2cccnc21 (stereo not drawn),2.77
4,CCOC(=O)c1cc(-c2ccccc2)n(CCC(=O)N2CCN(c3ccc(OC)cc3)CC2)c1C,-25.5
5,Cc1cc(=O)n2nc(N3CCC(C(=O)NCCc4ccc(Cl)cc4)CC3)sc2n1,-54.5
6,CC1=CSC2=NC(C(F)(F)F)(C(F)(F)F)NC(=O)N12,-1.5
7,Cc1cc(C(=O)O)cc(Br)c1N,4.61
8,Cc1cc(Nc2n[nH]c(N)c2C#N)ccc1F,-70.2
9,O=C(COc1coc(CN2CCN(c3ccccc3F)CC2)cc1=O)NC1CCCCC1,-21.6
10,O=C(Nc1cccc([N+](=O)[O-])c1)c1cccc(C(=O)Nc2cccc([N+](=O)[O-])c2)c1,24.1
11,COc1ccc(OC)c(NC(=O)c2cnc(Nc3ccccc3OC)c3ccccc23)c1,-7.53
12,Cc1c(C(=O)NCc2ccco2)oc2ccc(S(=O)(=O)N3CCC4(CC3)OCCO4)cc12,-19.7
13,CC1CCCCN1CCCNc1c(C=O)c(=O)[nH]c2ccccc12 (stereo not drawn),-3.96
14,CCOc1ncccc1C(=O)Nc1cc(S(=O)(=O)N2CCCCC2)ccc1OC,-8.23
15,O=C(NN1C(=O)C2C3C=CC([C@H]4CC34)[C@@H]2C1=O)c1ccc(Br)cc1 (stereo partly drawn),8.18
16,O=C(NCCNC1CCN(Cc2ccccc2)CC1)c1cccs1,-15.2
17,CSc1nc(NCC(C)C)c2c3c(sc2n1)CN(C)CC3,-44.2
18,O=C(c1cccc(NS(=O)(=O)c2cccc([N+](=O)[O-])c2)c1)N1CCOCC1,24.3
19,Cc1nc2n(n1)C(c1ccccc1)C1=C(CC(c3ccco3)CC1=O)N2 (stereo not drawn),11.4

row,SMILES,"hERG current change (%, negative = inhibition) at 10uM [%]"
1,COc1ccc(-c2noc(N3CCCC(C(=O)Nc4ccccc4F)C3)n2)cc1 (stereo not drawn),15.5
2,CCCCCCCCC[n+]1cccc2c3ccccc3ccc21.[Br-],-84.8
3,CCN(CC)CCOC(=O)c1ccc([N+](=O)[O-])cc1.Cl,-23.1
4,CCOC(=O)C(=NCCCN(C)C)NNc1cc(C(F)(F)F)ccc1Cl,-18.5
5,COc1ccc2[nH]c(=O)c(CN(C(C)=O)c3ccc(C)cc3C)cc2c1,1.02
6,O=C(N1CCCCC1)N1CCN(S(=O)(=O)c2ccccc2)CC1,10.4
7,COc1cccc(CN2CCN(CCCc3ccccc3)C(CCO)C2)c1O (stereo not drawn),-72.4
8,Cc1cc(C(=O)NCCCN2CCN(C3CCCCC3)CC2)n(-c2ccccc2)n1,2.76
9,O=C(COC(=O)c1ccc(O)cc1)Nc1ccc2[nH]c(=O)[nH]c2c1,2.48
10,Cc1ccccc1OCC(=O)N(Cc1nc(-c2ccccc2)no1)C(C)C,-15
11,O=C(c1ccccc1)N1CCN(c2ccc([N+](=O)[O-])c(NCc3cccnc3)c2)CC1,-69.7
12,O=C(CSc1ccc2c(c1)OCCO2)Nc1ccc(Cl)cn1,24.3
13,O=C(Cn1ncc2c([nH]c3ccccc32)c1=O)Nc1cccnc1,10.3
14,CCN1CCN(C(=O)c2cc3cc(F)ccc3[nH]2)CC1,-65
15,CCOC(=O)c1ccc(NC(=O)C2C3C=CC(C3)C2C(=O)O)cc1 (stereo not drawn),4.67
16,Cc1ccc(S(=O)CCNC(=O)Cc2ccc(Cl)cc2)cc1 (stereo not drawn),-8.83
17,CCOC(=O)c1c(NC(=O)CSc2nnc(-c3cccnc3)n2Cc2ccco2)sc(C)c1C,-24.7
18,CC(=O)Nc1ccc(S(=O)(=O)N2CCC(N(C)CCC(C)C)CC2)cc1.Cl,-46.8
19,O=C(Nc1ccc2ccccc2c1)c1ccccc1O,24.6

row,SMILES,"hERG current change (%, negative = inhibition) at 10uM [%]"
1,COCCN(Cc1cc2cc3c(cc2nc1Cl)OCO3)C(=O)Nc1ccc(OC)cc1,14.7
2,Cc1ccc([N+](=O)[O-])c(OCCCN2CCC(Cc3ccccc3)CC2)c1.O=C(O)C(=O)O,-89.6
3,COc1ccc(NC(=O)CN(C2CCCCC2)S(C)(=O)=O)cc1Cl,-18.4
4,CCOC(=O)c1c(-c2ccc(OC)cc2)oc2ccc(O)cc12,13.1
5,O=C(N/C=N/O)C(c1ccccc1)c1ncc(C(F)(F)F)cc1Cl (stereo not drawn),3.35
6,COc1ccc(C(=O)C2CCCN(Cc3ccc(NC(C)=O)cc3)C2)cc1OC (stereo not drawn),-21.1
7,CCOC(=O)C1(CCc2ccccc2)CCN(C(=O)CCn2cncn2)CC1,-63.2
8,O=C(c1ccccc1[N+](=O)[O-])N1CCC(Cc2ccccc2)CC1,-19
9,O=C(NCc1ccc2c(c1)OCO2)C1CCC(=O)N1C1CCCCC1 (stereo not drawn),-9.26
10,O=C(CCC(=O)N(CC(=O)NC1CCCC1)c1ccc(F)cc1)Nc1nccs1,4.37
11,O=C(NCCO)c1ccc2[nH]c3c(c2c1)CCCC3,-0.0914
12,Nc1c(C(=O)Nc2ccc(Cl)c(C(=O)O)c2)sc2nc3c(cc12)CCCC3,-3.17
13,CC(C)(C)C(=O)Oc1ccc2cc(-c3ccc4ccccc4n3)c(=O)oc2c1,-10.5
14,O=C(N/C(=C/c1ccc([N+](=O)[O-])cc1)C(=O)N1CCOCC1)c1ccco1,-70.1
15,Cc1nc(COC(=O)c2c(C)nn(-c3ccccc3)c2C)cs1,-2.05
16,CCOc1ccc2c(c1)C(N(CCN1CCOCC1)C(=O)Nc1ccccc1)CC(C)(C)O2 (stereo not drawn),-19.1
17,COCCn1c(Cc2ccccc2)nnc1SCc1ccc([N+](=O)[O-])cc1,-55
18,O=C(CN1C(=O)C2C3C=CC(C3)C2C1=O)N1CC=C(c2ccccc2)CC1 (stereo not drawn),-10.1
19,CCOC(=O)CNC(=O)c1nn(-c2cccc(OC)c2)c(=O)c2ccccc12,-22.9
